Measurements published in PubChem BioAssay AID1159580 (chemical genetic matrix, 2015).
About 2,000 (36%) of roughly 5,500 compounds were called active. Another 18% or so got no clear call; they are omitted. Cut-off read from the data, not from the text of the source: active = normalized growth mostly below about 0.91 (no sharp cut-off); inconclusive = no clear call, values can overlap the other calls; inactive = mostly above about 0.92. This is one part of the list.

Test: chemical genetic growth profiling, strain panel (AID 1159580);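 note: tested at 20 µM; growth read once vehicle control cultures reached saturation at 30 °C; 1 = growth at the plate median or of vehicle wells; lower values mean less growth of the strain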
Conditions: growth OD

Measured: normalized growth

CCC1OC(=O)[C@H](C)C(=O)[C@H](C)[C@@H](OC2O[C@H](C)C[C@H](N(C)C)[C@H]2O)[C@](C)(OC)C2(CCCn3cnc(-c4cccnc4)c3)C[C@@H](C)C(=O)[C@H](C)[C@H]3N(C2)C(=O)O[C@]13C (some centres undefined)
inactive: S. cerevisiae deletion strains, locus YJR043C, strain POL32, hits give low values 0.994 | S. cerevisiae deletion strains, locus YJR075W, strain HOC1, hits give low values 0.99 | S. cerevisiae deletion strains, locus YKL009W, strain mrt4, hits give low values 1.01 | S. cerevisiae deletion strains, locus YKL068W, hits give low values 1.01 | S. cerevisiae deletion strains, locus YKL085W, strain MDH1 (second series), hits give low values 0.998 | S. cerevisiae deletion strains, locus YKL085W, strain MDH1, hits give low values 0.998 | S. cerevisiae deletion strains, locus YKL160W, strain elf1, hits give low values 0.994 | S. cerevisiae deletion strains, locus YKL190W, strain CNB1, hits give low values 1 | S. cerevisiae deletion strains, locus YKR001C, strain vps1, hits give low values 0.997 | S. cerevisiae deletion strains, locus YKR026C, strain gcn3, hits give low values 0.989 | S. cerevisiae deletion strains, locus YKR091W, strain srl3, hits give low values 0.985 | S. cerevisiae deletion strains, locus YLL001W, strain dnm1, hits give low values 0.984 | S. cerevisiae deletion strains, locus YLL026W, hits give low values 0.988 | S. cerevisiae deletion strains, locus YLL041C, strain sdh2, hits give low values 0.977 | S. cerevisiae deletion strains, locus YLR027C, strain aat2, hits give low values 0.99 | S. cerevisiae deletion strains, locus YLR039C, strain RIC1, hits give low values 1.02 | S. cerevisiae deletion strains, locus YLR058C, strain SHM2, hits give low values 1 | S. cerevisiae deletion strains, locus YLR102C, strain apc9, hits give low values 0.997 | S. cerevisiae deletion strains, locus YLR221C, strain rsa3, hits give low values 0.973 | S. cerevisiae deletion strains, locus YLR258W, strain gsy2, hits give low values 0.983 | S. cerevisiae deletion strains, locus YLR262C, strain YPT6 (second series), hits give low values 0.978 | S. cerevisiae deletion strains, locus YLR262C, strain YPT6, hits give low values 1.04 | S. cerevisiae deletion strains, locus YLR268W, strain sec22, hits give low values 0.98 | S. cerevisiae deletion strains, locus YLR320W, strain mms22, hits give low values 0.975 | S. cerevisiae deletion strains, locus YLR330W, strain CHS5, hits give low values 1 | S. cerevisiae deletion strains, locus YLR342W, strain FKS1 (second series), hits give low values 0.999 | S. cerevisiae deletion strains, locus YLR342W, strain FKS1, hits give low values 1.01 | S. cerevisiae deletion strains, locus YLR357W, strain rsc2, hits give low values 0.935 | S. cerevisiae deletion strains, locus YLR370C, strain arc18, hits give low values 0.985 | S. cerevisiae deletion strains, locus YLR371W, strain rom2, hits give low values 1.01 | S. cerevisiae deletion strains, locus YLR384C, strain iki3, hits give low values 0.995 | S. cerevisiae deletion strains, locus YLR418C, strain cdc73, hits give low values 0.979 | S. cerevisiae deletion strains, locus YML016C, strain PPZ1, hits give low values 1.01 | S. cerevisiae deletion strains, locus YML032C, strain rad52, hits give low values 1.01 | S. cerevisiae deletion strains, locus YML120C, strain ndi1, hits give low values 0.966 | S. cerevisiae deletion strains, locus YML124C, strain tub3, hits give low values 1.01 | S. cerevisiae deletion strains, locus YMR058W, strain fet3, hits give low values 0.974 | S. cerevisiae deletion strains, locus YMR078C, strain ctf18, hits give low values 1.01 | S. cerevisiae deletion strains, locus YMR125W, strain sto1, hits give low values 1.01 | S. cerevisiae deletion strains, locus YMR129W, hits give low values 0.974 | S. cerevisiae deletion strains, locus YMR205C, strain PFK2, hits give low values 0.996 | S. cerevisiae deletion strains, locus YMR223W, strain ubp8, hits give low values 1 | S. cerevisiae deletion strains, locus YMR231W, strain pep5, hits give low values 0.98 | S. cerevisiae deletion strains, locus YMR263W, strain SAP30, hits give low values 1 | S. cerevisiae deletion strains, locus YMR307W, strain GAS1, hits give low values 0.93 | S. cerevisiae deletion strains, locus YNL067W, strain RPL9B, hits give low values 1.01 | S. cerevisiae deletion strains, locus YNL071W, strain lat1, hits give low values 0.99 | S. cerevisiae deletion strains, locus YNL128W, strain TEP1, hits give low values 1.01 | S. cerevisiae deletion strains, locus YNL153C, strain GIM3, hits give low values 1.01 | S. cerevisiae deletion strains, locus YNL209W, strain ssb2, hits give low values 0.986 | S. cerevisiae deletion strains, locus YNL233W, strain BNI4, hits give low values 1.01 | S. cerevisiae deletion strains, locus YNL248C, strain rpa49, hits give low values 0.946 | S. cerevisiae deletion strains, locus YNL250W, strain rad50, hits give low values 0.992 | S. cerevisiae deletion strains, locus YNL271C, strain bni1, hits give low values 0.997 | S. cerevisiae deletion strains, locus YNL298W, strain CLA4, hits give low values 0.995 | S. cerevisiae deletion strains, locus YNL307C, strain MCK1, hits give low values 1.01 | S. cerevisiae deletion strains, locus YNL322C, strain KRE1 (second series), hits give low values 0.968 | S. cerevisiae deletion strains, locus YNL322C, strain KRE1, hits give low values 1 | S. cerevisiae deletion strains, locus YNR049C, strain mso1, hits give low values 0.958 | S. cerevisiae deletion strains, locus YNR052C, strain pop2, hits give low values 1.01 | S. cerevisiae deletion strains, locus YOL006C, strain TOP1, hits give low values 1 | S. cerevisiae deletion strains, locus YOL012C, strain htz1 1.16 | S. cerevisiae deletion strains, locus YOL147C, strain pex11, hits give low values 1 | S. cerevisiae deletion strains, locus YOR001W, strain rrp6, hits give low values 1 | S. cerevisiae deletion strains, locus YOR061W, strain CKA2, hits give low values 1.01 | S. cerevisiae deletion strains, locus YOR069W, strain VPS5, hits give low values 1.01 | S. cerevisiae deletion strains, locus YOR070C, strain gyp1, hits give low values 0.984 | S. cerevisiae deletion strains, locus YOR080W, strain dia2, hits give low values 0.968 | S. cerevisiae deletion strains, locus YOR083W, strain WHI5, hits give low values 1.01 | S. cerevisiae deletion strains, locus YOR106W, strain vam3, hits give low values 0.994 | S. cerevisiae deletion strains, locus YOR136W, strain idh2, hits give low values 1.01 | S. cerevisiae deletion strains, locus YOR144C, strain elg1, hits give low values 1 | S. cerevisiae deletion strains, locus YOR184W, strain ser1, hits give low values 0.996 | S. cerevisiae deletion strains, locus YOR265W, strain rbl2, hits give low values 0.996 | S. cerevisiae deletion strains, locus YOR270C, strain vph1, hits give low values 0.963 | S. cerevisiae deletion strains, locus YOR290C, strain snf2, hits give low values 0.963 | S. cerevisiae deletion strains, locus YOR316C, strain cot1, hits give low values 0.998 | S. cerevisiae deletion strains, locus YPL051W, strain arl3, hits give low values 1 | S. cerevisiae deletion strains, locus YPL055C, strain LGE1, hits give low values 1.02 | S. cerevisiae deletion strains, locus YPL078C, strain atp4, hits give low values 0.984 | S. cerevisiae deletion strains, locus YPL106C, strain sse1, hits give low values 0.943 | S. cerevisiae deletion strains, locus YPL240C, strain hsp82, hits give low values 0.986 | S. cerevisiae deletion strains, locus YPL241C, strain CIN2, hits give low values 1 | S. cerevisiae deletion strains, locus YPR119W, strain clb2, hits give low values 1 | S. cerevisiae deletion strains, locus YPR141C, strain kar3, hits give low values 1 | S. cerevisiae deletion strains, locus YPR163C, strain tif3, hits give low values 1.01 | S. cerevisiae deletion strains, locus YPR167C, strain met16, hits give low values 1 | S. cerevisiae deletion strains, strain wtn01, hits give low values 0.977 | S. cerevisiae strains, strain wild type, hits give low values 0.999
